High-throughput results (PubChem BioAssay)
3CLpro inhibitor: SARS-CoV 3CLpro protease inhibition; P0C6X7; recombinant SARS-CoV 3CLpro, quenched FRET peptide cleavage; inhibition, % at 6 µM; hit rate 0.14% among 290,000; in the data active means inhibition above about 12%
PfHsp40 rescue: compounds rescuing yeast from Plasmodium falciparum HSP40 toxicity. S. cerevisiae expressing PfHsp40, growth rescue, ATP luminescence. growth rescue, % at 12.5 µM. hit rate 0.68% among 340,000. AID 504582; in the data active means growth rescue above about 28%, passing the limit was not always enough; inconclusive means no clear call, values can overlap the other calls;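 further: yeast W303a lacking pdr1 and pdr3 grown in galactose medium; growth measured after three days at 30 °C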
BJeLR viability: kills HRASV12-expressing BJeLR cells | BJeLR (HRASV12) viability, CellTiter-Glo ATP luminescence, 48 h | inhibition, % (no concentration beside the values) | hit rate 0.17% among 300,000; in the data active means inhibition above about 50%; inconclusive means no clear call, values can overlap the other calls
Y pestis TopoI: Y. pestis Topo-I inhibition via cleavage products; Y. pestis Topo-I cleavage product accumulation, plate reader; activity, % at 10 µM; hit rate 0.064% among 360,000; in the data active means activity above about 50%, passing the limit was not always enough; inconclusive means no clear call, values can overlap the other calls
Mtb BioA inh: inhibitors of Mycobacterium tuberculosis BioA enzyme; AID 602481; hit rate 0.096% among 360,000; inhibition, % at 9.99 µM; purified M. tuberculosis BioA enzyme, plate reader; in the data active means inhibition above about 40%; inconclusive means no clear call, values can overlap the other calls
MazF activator: activators of E. coli MazEF toxin-antitoxin RNase; AID 504720; hit rate 0.32% among 350,000; FAM/BHQ RNA-DNA oligo cleavage fluorescence, 5 h; activation, % at 20 µM; P0AE70; in the data active means activation above about 50%
Target sequence (P0AE70 whole entry, looked up): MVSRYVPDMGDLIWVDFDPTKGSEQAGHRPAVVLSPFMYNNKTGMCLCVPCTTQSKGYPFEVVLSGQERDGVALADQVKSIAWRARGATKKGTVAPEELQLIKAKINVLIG
Each line names hits and unclear results; the compound was inactive in the other large screens. Only some compounds are listed: those with a hit (about 1.1% of all), similar ones and a draw of the others.

CC(=O)C(C(C)=O)c1c(Cl)c(O)c(O)c2c(C(=O)c3ccccc3)coc12	PfHsp40 rescue 51 (no result: Mtb BioA inh)
O=C(NC1CCS(=O)(=O)C1)c1ccc2c(c1)OCO2 (stereo not drawn)	PfHsp40 rescue 44 (no result: 3CLpro inhibitor)
C[C@H](CO)N1C[C@H](C)[C@@H](CN(C)C(=O)C2CC2)Oc2cc(C#C[C@@H](C)O)ccc2S1(=O)=O	none (no result: 3CLpro inhibitor, PfHsp40 rescue, BJeLR viability, Y pestis TopoI, MazF activator)
N=c1oc2ccccc2cc1-c1nc(-c2ccc(Cl)cc2)cs1	PfHsp40 rescue 86
C[C@@H](NC(=O)C[C@H]1CC[C@@H](NC(=O)c2cccnc2)[C@H](CO)O1)c1ccccc1	none (no result: 3CLpro inhibitor, PfHsp40 rescue, BJeLR viability, Y pestis TopoI, MazF activator)
COc1cc2c(cc1OC)CN(C(=O)[C@@H]1[C@H]3C(=O)O[C@H](c4ccccc4)[C@H](c4ccccc4)N3[C@H](c3ccc(OCCO)cc3)[C@@]13C(=O)Nc1ccc(C#CC4(O)CCCCCC4)cc13)CC2	none (no result: 3CLpro inhibitor, PfHsp40 rescue, BJeLR viability, Y pestis TopoI, MazF activator)
O=C(Nc1ncccc1O)c1cccc(S(=O)(=O)N2CCCC2)c1	none (no result: 3CLpro inhibitor)
O=C(Nc1nc2ccccc2[nH]1)c1ccc(F)cc1	none (no result: Mtb BioA inh)
Cc1ccc(S(=O)(=O)Nc2ccccc2C(N)=O)cc1	none
Cc1ccc(N=Cc2cc(Cc3ccccc3Cl)cc([N+](=O)[O-])c2O)c(O)c1	PfHsp40 rescue 83 (no result: Mtb BioA inh)
Cn1cccc1C(=O)NS(=O)(=O)c1ccccc1Cl	PfHsp40 rescue 86 (no result: Mtb BioA inh)
CNc1nc(-c2ccccn2)nnc1-c1ccccc1	none
COCCCn1c(C(=O)NCCN2CCOCC2)cc2c(=O)n3ccccc3nc21	PfHsp40 rescue 44
NC(N)=NCCCS(=O)(=O)Nc1ccc(Nc2c3ccccc3nc3cc([N+](=O)[O-])ccc23)cc1	MazF activator 51 (no result: 3CLpro inhibitor, BJeLR viability, Mtb BioA inh)
Cc1ccc(NC(=O)CN2C(=O)S/C(=C/c3ccc(-c4cc(C(=O)O)ccc4C)o3)C2=O)cc1C	MazF activator 74.8
O=C(OCC(=O)c1c[nH]c2ccccc12)c1ccc([N+](=O)[O-])s1	none
C[C@@H]1CN([C@H](C)CO)C(=O)Cc2cc(N(C)C)ccc2O[C@@H]1CN(C)S(=O)(=O)c1cccs1	none (no result: 3CLpro inhibitor, PfHsp40 rescue, BJeLR viability, Y pestis TopoI, MazF activator)
O=C(CCN1CCCCC1)NCC[C@H]1CC[C@@H](NC(=O)C2CCCC2)[C@H](CO)O1	none (no result: 3CLpro inhibitor, PfHsp40 rescue, BJeLR viability, Y pestis TopoI, MazF activator)
CN1CCN(Cc2c(O)ccc3occ(C(=O)c4ccccc4)c23)CC1	none
CCc1cccc2c(C(=O)COC(=O)c3ccc([N+](=O)[O-])s3)c[nH]c12	PfHsp40 rescue 37.0 (no result: Mtb BioA inh)
O=C(Nc1nc2ccccc2[nH]1)c1ccccc1F	BJeLR viability 85
C[C@@H]1CN([C@H](C)CO)C(=O)c2cc(NC(=O)Nc3ccc(F)cc3)ccc2O[C@H]1CN(C)C(=O)Nc1ccc(C(F)(F)F)cc1	PfHsp40 rescue 47 (no result: 3CLpro inhibitor, BJeLR viability)
COc1ccc2c(c1)c1nnc(SC)nc1n2C	PfHsp40 rescue 59
CC(C)(C)C(=O)Nc1ccc(Sc2ccc([N+](=O)[O-])cc2)cc1	none (no result: Mtb BioA inh)
O=C(Nc1ncccc1O)c1cccc(S(=O)(=O)N2CCc3ccccc32)c1	PfHsp40 rescue 66
COc1ccc(-c2cnc3c(c2)C(=O)N([C@@H](C)CO)C[C@@H](C)[C@@H](CN(C)C(=O)C2CC2)O3)cc1	none (no result: 3CLpro inhibitor, PfHsp40 rescue, BJeLR viability, Y pestis TopoI, MazF activator)
CO[C@H]1CN(C)C(=O)c2cc(NC(C)=O)ccc2OC[C@H](C)N(Cc2nccs2)C[C@@H]1C	none (no result: 3CLpro inhibitor, PfHsp40 rescue, BJeLR viability, Y pestis TopoI, MazF activator)
Cc1cc(Br)cc(/C=N/NC(=O)c2ccc3c(c2)OCO3)c1O	none
O=C1c2ccccc2NC(c2ccc(-c3cccs3)o2)N1O (stereo not drawn)	PfHsp40 rescue 58.2 (no result: 3CLpro inhibitor, BJeLR viability)
C[C@@H]1CN([C@H](C)CO)C(=O)c2cc(C#Cc3cccnc3)cnc2O[C@H]1CN(C)C(=O)CN(C)C	none (no result: 3CLpro inhibitor, PfHsp40 rescue, BJeLR viability, Y pestis TopoI, MazF activator)
CCOC(=O)NNc1ccccc1	PfHsp40 rescue 62 (no result: Mtb BioA inh)
Cc1cc2c(cc1C)CSC(c1c(O)ccc3ccccc13)SC2	PfHsp40 rescue 160
O=C(N/N=C/c1cc(Br)c(Br)o1)c1ccc2c(c1)OCCO2	none
COC(=O)c1ccc(/C=C/c2ccc3cccc(OC(C)=O)c3n2)cc1	PfHsp40 rescue 140 (no result: Mtb BioA inh)
COc1cc(OC)cc(N2C(=O)CC(N3CCC(C(=O)N4CCCCC4)CC3)C2=O)c1 (stereo not drawn)	PfHsp40 rescue 67
CCOc1ccc(/C=C2\SC(=S)NC2=O)cc1OC	none
O=C1c2ccccc2NC(c2ccc(Br)o2)N1O (stereo not drawn)	none (no result: 3CLpro inhibitor, BJeLR viability)
COc1ccc(/C=C2\SC(=O)NC2=S)cc1OC	PfHsp40 rescue 143
COCc1[nH]nc2c1C(c1cc(OC)c(O)c(OC)c1)C(C#N)=C(N)O2 (stereo not drawn)	MazF activator 195 (no result: Mtb BioA inh)
CNC(=O)c1sc(-c2ccccc2)nc1C	PfHsp40 rescue 93
CN1CCc2c(sc3c2C(=O)NC(/C=C/c2ccco2)N3)C1 (stereo not drawn)	MazF activator 66
COc1ccc(S(=O)(=O)Nc2ccc3c(c2)C(=O)N([C@H](C)CO)C[C@H](C)[C@H](CN(C)S(=O)(=O)c2cccs2)O3)cc1	none (no result: 3CLpro inhibitor, PfHsp40 rescue, BJeLR viability, Y pestis TopoI, MazF activator)
C[C@@H]1CN([C@H](C)CO)C(=O)c2cc(-c3cccc(C(=O)N(C)C)c3)cnc2O[C@H]1CN(C)S(=O)(=O)c1ccccc1	none (no result: 3CLpro inhibitor, PfHsp40 rescue, BJeLR viability, Y pestis TopoI, MazF activator)
C[n+]1cccc2c(Br)ccc([O-])c21	3CLpro inhibitor 13.0
COC(=O)C1CC23C=CCN4CCC5(c6ccccc6NC15C2C)C43 (stereo not drawn)	BJeLR viability 57.4
CN1CCN(c2nc3c(c(=O)[nH]c(=O)n3C)n2CCCSc2ncccn2)CC1	none (no result: Mtb BioA inh)
CCCCCCN1C[C@H](n2cc(-c3ccc(F)cc3)nn2)[C@@H](O)C[C@@H]1c1ccc(OC)cc1	none (no result: 3CLpro inhibitor, PfHsp40 rescue, BJeLR viability)
O=C(N/N=C/c1cc(Br)c(O)c(Br)c1O)c1ccc2c(c1)OCCO2	PfHsp40 rescue 152.1
C/C=C/c1ccc([C@@H]2[C@H](CO)N(C(=O)CC)[C@H]2CNC(=O)CC2CC2)cc1	none (no result: 3CLpro inhibitor, PfHsp40 rescue, BJeLR viability, Y pestis TopoI, MazF activator)
CCOC(=O)[C@H]1[C@H]2COc3ccc(Br)cc3[C@H]2N2C(=O)CN(Cc3ccc(C)cc3)C(=O)[C@@]12C	MazF activator 161.5 (no result: 3CLpro inhibitor, BJeLR viability)
COc1ccc(/C=C2/SC(c3ccc(C)cc3)=NC2=O)cc1OC	none (no result: Mtb BioA inh)
O=C(Nc1ccc(C2=NCCN2)cc1)c1ccc(C(=O)Nc2ccc(C3=NCCN3)cc2)c(Cl)c1	PfHsp40 rescue 234
CC(=O)Oc1c(Sc2ccccc2[N+](=O)[O-])c(C)nn1C(C)(C)C	PfHsp40 rescue 42 (no result: BJeLR viability, Mtb BioA inh)
COc1cccc2c1C(=O)c1c(O)c3c(c(O)c1C2=O)CC(O)(C(C)=O)CC3OC1CC(N(C)C)C(O)C(C)O1 (stereo not drawn)	PfHsp40 rescue 401 (no result: 3CLpro inhibitor, BJeLR viability, Mtb BioA inh)
CCN1CCN(c2nc3c(c(=O)[nH]c(=O)n3C)n2CCCSc2ncccn2)CC1	MazF activator 54
O=C1c2ccccc2NC(c2ccc(-c3ccc(C(F)(F)F)cc3)o2)N1O (stereo not drawn)	PfHsp40 rescue 279.4 (no result: 3CLpro inhibitor, BJeLR viability)
CCC(=O)N1[C@H](CO)[C@@H](c2ccc(-c3cccc(F)c3)cc2)[C@H]1CNC(C)=O	none (no result: 3CLpro inhibitor, PfHsp40 rescue, BJeLR viability, Y pestis TopoI, MazF activator)
COc1cc2c(cc1OC)CN(CC(=O)Nc1ccc(F)cc1)C(C(=O)O)C2 (stereo not drawn)	PfHsp40 rescue 35
Cc1ccc(S(=O)(=O)Nc2ccccc2-c2ccccc2NS(=O)(=O)c2ccc(C)cc2)cc1	3CLpro inhibitor 14.0
